Columns and labels:
[1] = system: AAK1; conditions: compound concentrations:3nM, 10nM, 30nM, 100nM, 300nM, 1000nM, 3000nM, 30000nM,R2:0.99102510116180997,slope:1.0759365754475601,EC50 Standard Error, by the legend:Standard error of the EC50 estimation as provided by the drc package.
[2] = system: AURKA; conditions: compound concentrations:3nM, 10nM, 30nM, 100nM, 300nM, 1000nM, 3000nM, 30000nM,R2:0.99130699388271104,slope:0.94634188293278299,EC50 Standard Error, by the legend:Standard error of the EC50 estimation as provided by the drc package.
[3] = system: AURKB; conditions: compound concentrations:3nM, 10nM, 30nM, 100nM, 300nM, 1000nM, 3000nM, 30000nM,R2:0.99833060468955204,slope:0.90064720888108796,EC50 Standard Error, by the legend:Standard error of the EC50 estimation as provided by the drc package.
[4] = system: BCR; conditions: compound concentrations:3nM, 10nM, 30nM, 100nM, 300nM, 1000nM, 3000nM, 30000nM,R2:0.97560136182595103,slope:1.05645406378656,EC50 Standard Error, by the legend:Standard error of the EC50 estimation as provided by the drc package.
[5] = system: BMP2K; conditions: compound concentrations:3nM, 10nM, 30nM, 100nM, 300nM, 1000nM, 3000nM, 30000nM,R2:0.98755156955359502,slope:1.4167647234137799,EC50 Standard Error, by the legend:Standard error of the EC50 estimation as provided by the drc package.
[6] = system: BMPR2; conditions: compound concentrations:3nM, 10nM, 30nM, 100nM, 300nM, 1000nM, 3000nM, 30000nM,R2:0.93324573239730002,slope:2.2231806087315,EC50 Standard Error, by the legend:Standard error of the EC50 estimation as provided by the drc package.
[7] = system: CCNH; conditions: compound concentrations:3nM, 10nM, 30nM, 100nM, 300nM, 1000nM, 3000nM, 30000nM,R2:0.984368608654974,slope:1.5961170242536,EC50 Standard Error, by the legend:Standard error of the EC50 estimation as provided by the drc package.
[8] = system: CHEK1; conditions: compound concentrations:3nM, 10nM, 30nM, 100nM, 300nM, 1000nM, 3000nM, 30000nM,R2:0.99154934454702504,slope:1.2455496028398201,EC50 Standard Error, by the legend:Standard error of the EC50 estimation as provided by the drc package.
[9] = system: EPHA1; conditions: compound concentrations:3nM, 10nM, 30nM, 100nM, 300nM, 1000nM, 3000nM, 30000nM,R2:0.96586410409124401,slope:0.42399886433003398,EC50 Standard Error, by the legend:Standard error of the EC50 estimation as provided by the drc package.
[10] = system: EPHA7; conditions: compound concentrations:3nM, 10nM, 30nM, 100nM, 300nM, 1000nM, 3000nM, 30000nM,R2:0.88780253900259998,slope:1.37394463734268,EC50 Standard Error, by the legend:Standard error of the EC50 estimation as provided by the drc package.
[11] = system: FER; conditions: compound concentrations:3nM, 10nM, 30nM, 100nM, 300nM, 1000nM, 3000nM, 30000nM,R2:0.99765697857562097,slope:1.03588430141815,EC50 Standard Error, by the legend:Standard error of the EC50 estimation as provided by the drc package.
[12] = system: FLT3; conditions: compound concentrations:3nM, 10nM, 30nM, 100nM, 300nM, 1000nM, 3000nM, 30000nM,R2:0.96575906270431899,slope:1.4210084972678201,EC50 Standard Error, by the legend:Standard error of the EC50 estimation as provided by the drc package.
[13] = system: FLT4; conditions: compound concentrations:3nM, 10nM, 30nM, 100nM, 300nM, 1000nM, 3000nM, 30000nM,R2:0.97672359479992199,slope:1.0836870062150401,EC50 Standard Error, by the legend:Standard error of the EC50 estimation as provided by the drc package.
[14] = system: INCENP; conditions: compound concentrations:3nM, 10nM, 30nM, 100nM, 300nM, 1000nM, 3000nM, 30000nM,R2:0.98280014886482903,slope:1.1847745210473,EC50 Standard Error, by the legend:Standard error of the EC50 estimation as provided by the drc package.
[15] = system: IRAK4; conditions: compound concentrations:3nM, 10nM, 30nM, 100nM, 300nM, 1000nM, 3000nM, 30000nM,R2:0.93116388715812703,slope:1.4824347437463801,EC50 Standard Error, by the legend:Standard error of the EC50 estimation as provided by the drc package.
[16] = system: MAP3K11; conditions: compound concentrations:3nM, 10nM, 30nM, 100nM, 300nM, 1000nM, 3000nM, 30000nM,R2:0.99429213742215306,slope:0.76505348781975802,EC50 Standard Error, by the legend:Standard error of the EC50 estimation as provided by the drc package.
[17] = system: MAP4K2; conditions: compound concentrations:3nM, 10nM, 30nM, 100nM, 300nM, 1000nM, 3000nM, 30000nM,R2:0.97693743702181501,slope:1.5044165115380901,EC50 Standard Error, by the legend:Standard error of the EC50 estimation as provided by the drc package.
[18] = system: MARK2; conditions: compound concentrations:3nM, 10nM, 30nM, 100nM, 300nM, 1000nM, 3000nM, 30000nM,R2:0.98471401601648001,slope:1.6013857186590299,EC50 Standard Error, by the legend:Standard error of the EC50 estimation as provided by the drc package.
[19] = system: MARK3; conditions: compound concentrations:3nM, 10nM, 30nM, 100nM, 300nM, 1000nM, 3000nM, 30000nM,R2:0.98601648224136496,slope:1.5139039229536799,EC50 Standard Error, by the legend:Standard error of the EC50 estimation as provided by the drc package.
[20] = system: PRKCZ; parameters: species or system human, MV4-11 + K-562 + COLO205 + SK-N-BE2 + OVCAR-8; conditions: read-out: apparent Kd; compound concentrations:100 nM and 1000 nM (sheet 'Samples'); n = 1

Molecule: TAK659
- EC50 [1]: 0.997 µM
- Kd ([1]; read-out: apparent Kd): 0.72 µM
- EC50 [2]: 1.28 µM
- Kd ([2]; read-out: apparent Kd): 0.59 µM
- EC50 [3]: 0.161 µM
- Kd ([3]; read-out: apparent Kd): 0.0867 µM
- EC50 [4]: 1.02 µM
- Kd ([4]; read-out: apparent Kd): 0.528 µM
- EC50 [5]: 0.537 µM
- Kd ([5]; read-out: apparent Kd): 0.456 µM
- EC50 [6]: 0.325 µM
- Kd ([6]; read-out: apparent Kd): 0.257 µM
- EC50 [7]: 1.73 µM
- Kd ([7]; read-out: apparent Kd): 1.58 µM
- EC50 [8]: 0.149 µM
- Kd ([8]; read-out: apparent Kd): 0.133 µM
- EC50 [9]: 2.91 µM
- Kd ([9]; read-out: apparent Kd): 1 µM
- EC50 [10]: 0.81 µM
- Kd ([10]; read-out: apparent Kd): 0.617 µM
- EC50 [11]: 0.316 µM
- Kd ([11]; read-out: apparent Kd): 0.202 µM
- EC50 [12]: 0.507 µM
- Kd ([12]; read-out: apparent Kd): 0.313 µM
- EC50 [13]: 0.564 µM
- Kd ([13]; read-out: apparent Kd): 0.308 µM
- EC50 [14]: 0.15 µM
- Kd ([14]; read-out: apparent Kd): 0.15 µM
- EC50 [15]: 0.718 µM
- Kd ([15]; read-out: apparent Kd): 0.675 µM
- EC50 [16]: 9.09 µM
- Kd ([16]; read-out: apparent Kd): 7.19 µM
- EC50 [17]: 0.595 µM
- Kd ([17]; read-out: apparent Kd): 0.459 µM
- EC50 [18]: 0.837 µM
- Kd ([18]; read-out: apparent Kd): 0.762 µM
- EC50 [19]: 0.68 µM
- Kd ([19]; read-out: apparent Kd): 0.67 µM

Molecule: CC(C)Nc1cc(-c2ccc3c(N)n[nH]c3c2)nc(N)n1 [GSK2221681A]
- potency estimated from few doses [20]: 1.52 µM

Molecule: CCn1c(-c2nonc2N)nc2cncc(Br)c21 [SB-738004]
- potency estimated from few doses [20]: 0.544 µM

Molecule: Nc1nccc(-c2ccc3c(N)n[nH]c3c2)n1 [GSK1034945A]
- potency estimated from few doses [20]: 1.83 µM
